# Records with an inconclusive call do not appear. A call without a number means that no potency is given here. Activity calls are given as the source filed them. The call rests on the fitted dose curve; in most records, active means well fitted curve in the direction sought with a large enough effect; inconclusive means small, poorly fitted or top-dose-only effect, or another doubt; inactive means no such curve, though single readings can be large; an effect the other way counts as inactive or inconclusive.
# Key:
# [1] = target: Lysine-specific demethylase 5B (Homo sapiens) (UniProt Q9UGL1); experiment: Optimization screen for KDM5B Histone Demethylases FDH coupled qHTS against the LOPAC library (AID 1347166)
# In short: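 KDM5BDeltaAP (200nM final) in 50mM HEPES pH 7.5, 0.01% Tween-20 was preincubated with compound for 10 min at room temperature. A substrate mix of 12.5uM H3K4Me3, 25uM a-ketoglutarate, ascorbate, Fe2+, NAD+ and formaldehyde dehydrogenase was then added. NADH fluorescence (340/450 nm) was read initially and after 30 min.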
# [2] = Vero cells viability qHTS for Zika virus inhibitors (AID 1347167)
# In short: (§1)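 qHTS titration; 24-48 h compound exposure, 37 degrees C/5% CO2; DMEM, 4% FBS; CellTiter Glo ATP luminescence.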
# [3] = HepG2 cells viability qHTS for Zika virus inhibitors (AID 1347168)
# In short: as §1
# [4] = Tertiary RLuc qRT-PCR qHTS assay for Zika virus inhibitors (AID 1347169); further: top concentration of the series differs between compounds; nearly all actives have a fitted effect of over 55% in size
# In short: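 Vero cells (1,000/well) infected with recombinant ZIKV-RLuc (Cambodian) at MOI 1-2 after compound addition, 48-72 hrs at 37 degrees C. Live-cell Renilla luciferase substrate added; luminescence read after 1-1.5 hrs.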
# Chain of Lysine-specific demethylase 5B (Homo sapiens) (Q9UGL1 whole entry, looked up): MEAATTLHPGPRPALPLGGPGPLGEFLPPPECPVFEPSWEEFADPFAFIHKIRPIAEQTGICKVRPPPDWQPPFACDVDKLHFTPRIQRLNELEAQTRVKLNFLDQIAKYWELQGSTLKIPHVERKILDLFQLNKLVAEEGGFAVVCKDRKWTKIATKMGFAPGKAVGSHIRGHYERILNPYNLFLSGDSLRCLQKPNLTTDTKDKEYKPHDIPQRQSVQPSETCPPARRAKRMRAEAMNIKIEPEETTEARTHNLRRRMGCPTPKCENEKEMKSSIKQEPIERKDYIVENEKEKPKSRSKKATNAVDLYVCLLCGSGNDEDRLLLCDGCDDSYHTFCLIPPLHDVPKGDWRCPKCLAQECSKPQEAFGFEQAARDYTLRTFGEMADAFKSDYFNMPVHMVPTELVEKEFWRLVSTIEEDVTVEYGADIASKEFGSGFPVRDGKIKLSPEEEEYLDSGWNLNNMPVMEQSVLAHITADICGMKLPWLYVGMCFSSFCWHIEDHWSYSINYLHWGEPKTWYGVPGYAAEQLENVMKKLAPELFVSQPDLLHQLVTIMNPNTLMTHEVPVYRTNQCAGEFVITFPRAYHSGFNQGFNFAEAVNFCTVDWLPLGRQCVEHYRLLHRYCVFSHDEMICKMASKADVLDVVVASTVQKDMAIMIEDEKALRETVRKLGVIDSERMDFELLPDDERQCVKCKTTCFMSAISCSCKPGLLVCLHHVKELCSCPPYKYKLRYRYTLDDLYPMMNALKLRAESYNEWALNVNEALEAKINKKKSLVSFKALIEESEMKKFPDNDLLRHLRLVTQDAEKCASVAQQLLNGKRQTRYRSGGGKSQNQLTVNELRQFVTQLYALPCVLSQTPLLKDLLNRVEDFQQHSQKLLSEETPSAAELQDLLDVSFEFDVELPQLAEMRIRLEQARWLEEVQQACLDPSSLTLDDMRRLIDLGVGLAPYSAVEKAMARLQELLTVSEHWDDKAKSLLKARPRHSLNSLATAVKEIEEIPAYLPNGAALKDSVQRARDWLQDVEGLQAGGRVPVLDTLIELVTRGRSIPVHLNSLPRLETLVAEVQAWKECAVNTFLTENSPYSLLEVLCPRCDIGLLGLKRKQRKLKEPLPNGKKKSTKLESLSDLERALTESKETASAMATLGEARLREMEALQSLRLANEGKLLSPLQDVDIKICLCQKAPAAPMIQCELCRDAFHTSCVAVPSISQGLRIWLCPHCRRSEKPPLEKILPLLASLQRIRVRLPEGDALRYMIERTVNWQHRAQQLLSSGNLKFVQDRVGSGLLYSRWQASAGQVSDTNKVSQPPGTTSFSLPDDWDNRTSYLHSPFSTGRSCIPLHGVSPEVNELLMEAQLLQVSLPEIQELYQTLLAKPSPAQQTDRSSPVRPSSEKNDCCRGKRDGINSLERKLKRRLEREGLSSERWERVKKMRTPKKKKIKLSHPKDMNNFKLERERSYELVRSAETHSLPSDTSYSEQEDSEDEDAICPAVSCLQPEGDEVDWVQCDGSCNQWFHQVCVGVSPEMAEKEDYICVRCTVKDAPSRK
structure (smiles),measurement,setting,value
CN1CCN(C2=Nc3cc(Cl)ccc3Nc3ccccc32)CC1,outcome,[1],inactive
CN(C)CCC=C1c2ccccc2C=Cc2ccccc21,outcome,[1],inactive
CN1CCC(=C2c3ccccc3C=Cc3ccccc32)CC1,outcome,[1],inactive
COC(=O)Nc1nc2ccc(C(=O)c3cccs3)cc2[nH]1,outcome,[1],inactive
CN(C)c1nc(N(C)C)nc(N(C)C)n1,outcome,[1],inactive
CN1CCN2c3ccccc3Cc3ccccc3C2C1 (configuration not stated),outcome,[1],inactive
COc1ccccc1OCC(O)CN1CCN(CC(=O)Nc2c(C)cccc2C)CC1 (configuration not stated),outcome,[1],inactive
CN(C)CCOC(c1ccccc1)c1ccccc1,outcome,[1],inactive
Cc1cn([C@H]2C=C[C@@H](CO)O2)c(=O)[nH]c1=O,outcome,[1],inactive
CN1C2CCC1CC(OC(=O)C(CO)c1ccccc1)C2 (configuration not stated),outcome,[1],inactive
CN1CCC(=C2c3ccccc3CC(=O)c3sccc32)CC1,outcome,[1],inactive
CCOC(=O)c1ncn2c1CN(C)C(=O)c1cc(F)ccc1-2,outcome,[1],inactive
CC(C)Cc1ccc(C(C)C(=O)O)cc1 (configuration not stated),outcome,[1],inactive
CC(C)C(=O)Nc1ccc([N+](=O)[O-])c(C(F)(F)F)c1,outcome,[1],inactive
NC(=O)OCC(COC(N)=O)c1ccccc1,outcome,[1],inactive
Nc1nnc(-c2cccc(Cl)c2Cl)c(N)n1,outcome,[1],inactive
CN(Cc1cnc2nc(N)nc(N)c2n1)c1ccc(C(=O)N[C@@H](CCC(=O)O)C(=O)O)cc1,Potency,[2],inactive
same,outcome,[3],inactive
same,Potency,[4],inactive
CC12CC3CC(C)(C1)CC(N)(C3)C2,outcome,[1],inactive
Cn1c(=O)c2[nH]cnc2n(C)c1=O,outcome,[1],inactive
COc1cc2c(c(OC)c1OC)-c1ccc(OC)c(=O)cc1[C@@H](NC(C)=O)CC2,outcome,[1],inactive
COc1ccc(C2CNC(=O)C2)cc1OC1CCCC1 (configuration not stated),outcome,[1],inactive
COc1ccc(CCN(C)CCCC(C#N)(c2ccc(OC)c(OC)c2)C(C)C)cc1OC (configuration not stated),outcome,[1],inactive
CS(=O)(=O)Nc1ccc([N+](=O)[O-])cc1Oc1ccccc1,outcome,[1],inactive
NCCCCCC(=O)O,outcome,[1],inactive
Clc1ccc2nsnc2c1NC1=NCCN1,outcome,[1],inactive

# — PubChem BioAssay (NCATS)
